Data: PubChem BioAssay AID1445 (SRMLSC, 2008)
The whole screen tested about 220,000 compounds, of which about 910 (0.41%) were called active. This is one part of a sample in which actives are shown more often than they occur. Entries with a potency or affinity are not part of this list. Values without a mark were called inactive.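 How the source made its calls: active means primary inhibition above the hit cutoff, then over 50% inhibition at one or more dose response concentrations (cut at about 23% in these data, passing the limit was not always enough); inconclusive means conflicting primary data, or primary hits not chosen for dose response; inactive means low primary inhibition, or under 50% at every dose.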

These compounds were tested against Aminopeptidase N (Plasmodium falciparum (isolate 3D7)) (UniProt O96935) (assay: P. falciparum M1AAP inhibitors, biochemical, fluorogenic H-Leu-NHMec substrate, 1536-well (AID 1445;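 further: plate controls were DMSO full reaction for no effect and no enzyme background for full effect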)). Details: recombinant M1AAP, H-Leu-NHMec fluorogenic kinetic assay; at 30 µM, active compounds read high unless noted.
Aminopeptidase N (Plasmodium falciparum (isolate 3D7)), sequence (O96935 whole entry, looked up): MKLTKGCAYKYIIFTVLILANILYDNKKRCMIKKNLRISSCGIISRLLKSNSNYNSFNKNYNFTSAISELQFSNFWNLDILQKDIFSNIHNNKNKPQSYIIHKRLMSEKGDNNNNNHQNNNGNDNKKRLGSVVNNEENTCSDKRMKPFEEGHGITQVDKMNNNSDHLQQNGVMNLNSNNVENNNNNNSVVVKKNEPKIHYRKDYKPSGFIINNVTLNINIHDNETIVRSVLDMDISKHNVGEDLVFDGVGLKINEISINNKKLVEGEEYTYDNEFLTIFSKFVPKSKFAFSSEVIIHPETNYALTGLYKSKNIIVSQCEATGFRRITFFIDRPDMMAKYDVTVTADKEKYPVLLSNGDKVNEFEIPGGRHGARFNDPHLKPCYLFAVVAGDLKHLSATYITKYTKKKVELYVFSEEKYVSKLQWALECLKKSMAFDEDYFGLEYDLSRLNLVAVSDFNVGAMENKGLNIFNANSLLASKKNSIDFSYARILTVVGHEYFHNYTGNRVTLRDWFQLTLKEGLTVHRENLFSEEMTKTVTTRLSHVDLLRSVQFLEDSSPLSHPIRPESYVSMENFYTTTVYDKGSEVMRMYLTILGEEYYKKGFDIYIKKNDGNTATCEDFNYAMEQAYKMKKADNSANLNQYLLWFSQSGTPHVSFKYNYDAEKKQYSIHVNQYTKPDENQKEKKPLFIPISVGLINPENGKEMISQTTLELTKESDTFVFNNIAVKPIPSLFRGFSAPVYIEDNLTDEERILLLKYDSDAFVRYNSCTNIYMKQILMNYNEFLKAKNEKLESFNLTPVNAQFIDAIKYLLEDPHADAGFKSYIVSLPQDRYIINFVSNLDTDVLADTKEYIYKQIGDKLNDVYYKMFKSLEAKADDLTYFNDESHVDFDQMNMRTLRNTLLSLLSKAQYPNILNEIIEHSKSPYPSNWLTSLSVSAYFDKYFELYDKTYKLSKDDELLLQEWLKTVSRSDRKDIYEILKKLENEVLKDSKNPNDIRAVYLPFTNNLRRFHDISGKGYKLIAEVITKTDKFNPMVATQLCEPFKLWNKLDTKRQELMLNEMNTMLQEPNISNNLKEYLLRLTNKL

Structure (SMILES)	inhibition
CC12CC(NC(=O)N1CCc1ccccc1)c1ccccc1O2 (configuration not stated)	4.6%
NC1=C(c2ccc(F)cc2)C(=O)CS1	-0.25%
Cc1cc2cc(C(c3nnnn3Cc3ccco3)N3CCCCC3)c(=O)[nH]c2cc1C (configuration not stated)	26.8% (active)
C=CCn1c(N)cc(=O)nc1SCC(=O)NC(C)c1ccccc1 (configuration not stated)	-2.4%
COC(=O)c1c(N2C(=O)Nc3ccccc3N2O)sc2c1CCCC2	9.84%
O=C(NNC(=O)c1ccccc1Cl)c1ccccc1Cl	-3.69%
CC(C)CN(C(=O)COC(=O)c1ccccc1Sc1ccccc1C#N)C1CCS(=O)(=O)C1 (configuration not stated)	-1.64%
Cc1ccc(S(=O)(=O)Nc2ccc3oc(=O)sc3c2)c(C)c1	21.7%
COCCn1c(SCC(=O)Nc2cccc(OC)c2)nc2c(oc3ccccc32)c1=O	-5.31%
Cc1cc(C)n(CC(=O)N/N=C/c2ccc([N+](=O)[O-])s2)n1	13.2%
O=C(Nc1ccc(F)cc1)c1ccccc1S(=O)(=O)c1ccccc1[N+](=O)[O-]	10.1%
O=C1C2C3C=CC(C4CC34)C2C(=O)N1/N=C/c1ccc(-c2ccc([N+](=O)[O-])cc2)o1 (configuration not stated)	7.6%
O=C(CCNS(=O)(=O)c1cccc2nsnc12)NCc1ccco1	3.34%
COc1ccc(NC(=O)NCc2ccco2)c(OC)c1	1.06%
COc1ccc([N+](=O)[O-])cc1NC(=O)c1cc(C)c(C)o1	8.9%
O=C(CCCn1cnc([N+](=O)[O-])n1)Nc1cccc(O)c1	4.83%
CCOC(=O)N1CCC(NC(=O)C2=CCN(S(=O)(=O)c3ccc(F)cc3)CC2)CC1	-3%
CCC(C)c1ccc2oc(-c3ccc(NC(=O)Cn4cnc5c(=O)n(C)c(=O)n(C)c54)cc3)nc2c1 (configuration not stated)	17.4%
Cc1c(O)c(CN2CCCCC2)cc2c1oc(=O)c1ccccc12	1.46%
Cc1nn(-c2ccccc2)c(Cl)c1/C=C1\SC(=S)N(C)C1=O	-0.16%
COc1ccccc1N1CCN(C(=O)CSc2ccccc2)CC1	-1.68%

Structure (SMILES)	inhibition
Cc1cccc(-c2c3c(=O)n(C)c(=O)n(C)c3cn2C(C)(C)C)c1	7.14%
CN(C)c1ccc(/C=N/NC(=O)CCCO)cc1	16.7%
Cc1ccc(C(=O)ON=C2CCN(c3ccc([N+](=O)[O-])cc3)CC2)cc1	14.4%
C=CCNC(=S)/N=c1/scc(C)n1C	6.8%
COC(=O)c1ccc(CSc2nc3c(c(=O)n2-c2ccccc2)SCC3)o1	5.07%
CCN1CC(CN(C)Cc2cn(-c3cccc(C)c3)nc2-c2cccc(F)c2)CC1=O (configuration not stated)	0.42%
O=C(NCCc1c[nH]c2ccccc12)C(=O)NCC1OCCCN1S(=O)(=O)c1ccc(F)cc1 (configuration not stated)	4.14%
COc1cccc(-n2cc(CN(C)Cc3nc(Cc4ccccc4)no3)cn2)c1	0.62%
CCS(=O)(=O)N1CCCC(C(=O)NCc2ccc3c(c2)OCO3)C1 (configuration not stated)	1.85%
O=C(CCc1ccc(S(=O)(=O)N2CCOCC2)cc1)Nc1ccc(N2CCOCC2)cc1	3.54%
CCCC[C@@H]1CNC(=S)N1CCCc1cc(OC)c(OC)c(OC)c1	2.36%
CC(=O)N(C(C)=O)N1C(=O)/C(=C/c2ccc(Cl)cc2)SC1=S	29.5%
CC(C)C1NC2(C(=O)c3ccccc3C2=O)C2C(=O)N(c3ccc(F)cc3)C(=O)C12 (configuration not stated)	0.46%
Cc1ccc(S(=O)(=O)c2c(C)nn(-c3ccccc3)c2OC(=O)c2ccco2)cc1	6.34%
N=c1sccn1CC(=O)Nc1ccc(S(=O)(=O)N2CCOCC2)cc1	-2.17%
O=c1c(-c2nc3ccccc3s2)cccn1Cc1ccccc1	25.6% (active)
CCc1cc2ccccc2nc1SCC(=O)Nc1cc(OC)c(OC)cc1C(=O)O	6.44%
O=C(N/N=C/c1cc(Cl)cc(Cl)c1O)c1ccncc1	29.6%
CC1=C(C#N)C(=O)NC(=O)/C1=C\c1ccc(-c2cc(C)c(C)cc2[N+](=O)[O-])o1	11.9%
COc1ccc(/C=C2\CCCC3C2=NN(C(=O)COC(=O)CNC(=O)c2ccccc2)C3c2ccc(OC)cc2)cc1 (configuration not stated)	2.31%
CCOC(=O)c1[nH]c2ccc(Br)cc2c1NC(=O)CCN1CCOCC1	4.62%

Structure (SMILES)	inhibition
CC1=CSC2=NC(=O)/C(=C\c3cccn3-c3ccccc3)C(=N)N12	5.41%
CC(C)Cn1c(-c2ccncc2)n[nH]c1=S	-1.73%
O=C(Nc1nc2c(Br)cc(Br)cc2c(=O)s1)c1ccco1	3.61%
C=CCN1C(=O)/C(=c2\sc3nc(=O)c(Cc4ccc(OC)c(OC)c4)nn3c2=O)c2ccccc21	11.6%
CCCNC(=O)C1CCN(S(=O)(=O)c2ccc3nc4c(c(C(=O)O)c3c2)CCCCC4)CC1	25.7% (active)
CCOC(=O)C1=C(CN2CCSCC2)NC(=O)NC1c1ccc2c(c1)OCO2 (configuration not stated)	-5.96%
CCCCCc1nc2sc3c(c2c(=O)n1NC(=O)c1ccc([N+](=O)[O-])cc1)CC(C)(C)OC3	4.81%
COc1ccc(OC)c2sc(NC(=O)c3ccc(S(=O)(=O)N4CCOCC4)cc3)nc12	-1.73%
COc1ccc(/C=C/C(=O)NCc2cnn(C)c2C)cc1COc1ccc(Br)cc1	-0.2%
CC(=O)c1ccc(NC(=O)CSc2nnc(-c3ccco3)c(-c3ccco3)n2)cc1	9.65%
O=C(COC(=O)c1cccc(C(=O)OCC(=O)NCc2ccc(F)cc2)n1)NCc1ccc(F)cc1	5.21%
C=CCNc1nc2ccccc2c(=O)[nH]1	7.55%
CCOC(=O)C1CCCN(CC(=O)c2c[nH]c3ccc(C)cc23)C1 (configuration not stated)	5.27%
O=C1OCC2=C1C(c1ccccc1)CC(=O)N2c1ccccc1 (configuration not stated)	5.38%
CCCc1nc(C)c(-c2ccc(OC)c(OC)c2)c(=O)[nH]1	2.27%
CC(C)CNS(=O)(=O)c1ccc(CCC(=O)Nc2ccc3c(c2)OCCO3)cc1	9.09%
Nc1nonc1C(=O)N/N=C/c1ccc(-c2cccc(C(=O)O)c2)o1	16.9%
N=c1c(C(=O)NCC2CCCO2)cc2c(=O)n3ccccc3nc2n1Cc1cccnc1 (configuration not stated)	20%
NC(=O)c1c(NC(=O)COC(=O)c2ccc(S(=O)(=O)Nc3ccccc3)cc2)sc2c1CCCC2	6.65%
CCOP(=O)(OCC)c1nc(Cc2ccccc2)oc1NCc1ccccc1	1.14%
